Bioassay records (PubChem)
Most compounds without a hit are left out; they make up all but 5.9% or so of the library.
VP16 counter – VP16 counterscreen qHTS for inhibitors of ROR gamma transcriptional activity; AID 2546, 2010; Potency, µM (titrated, usually from 53.6 µM), for inactives: at the highest dose activity, negative = inhibition, usual class: inhibitors; Drosophila S2 Gal4-VP16 UAS-luciferase, luminescence, 20 h; 310,000 tested, 3.5% active;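 also: Gal4-VP16 expression switched on by copper sulfate through the metallothionein promoter; % is scaled to controls: 0 for no effect and ±100 for the full control effect; nearly all actives have a fitted effect of over 50% in size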
RORg inh – qHTS for inhibitors of ROR gamma transcriptional activity | Potency, µM (top dose mostly 53.6 µM), for inactives: top-dose activity change, negative = inhibition, most hits filed as inhibitors | 310,000 tested, 5.4% active | AID 2551, 2010 | Nuclear receptor ROR-gamma (Mus musculus), P51450 | Drosophila S2 Gal4-RORgamma UAS-luciferase reporter, 20 h; also: % is scaled to controls: 0 for no effect and ±100 for the full control effect; nearly all actives have a fitted effect of over 60% in size
Target sequence (P51450 whole entry, looked up, the tested form may be a part): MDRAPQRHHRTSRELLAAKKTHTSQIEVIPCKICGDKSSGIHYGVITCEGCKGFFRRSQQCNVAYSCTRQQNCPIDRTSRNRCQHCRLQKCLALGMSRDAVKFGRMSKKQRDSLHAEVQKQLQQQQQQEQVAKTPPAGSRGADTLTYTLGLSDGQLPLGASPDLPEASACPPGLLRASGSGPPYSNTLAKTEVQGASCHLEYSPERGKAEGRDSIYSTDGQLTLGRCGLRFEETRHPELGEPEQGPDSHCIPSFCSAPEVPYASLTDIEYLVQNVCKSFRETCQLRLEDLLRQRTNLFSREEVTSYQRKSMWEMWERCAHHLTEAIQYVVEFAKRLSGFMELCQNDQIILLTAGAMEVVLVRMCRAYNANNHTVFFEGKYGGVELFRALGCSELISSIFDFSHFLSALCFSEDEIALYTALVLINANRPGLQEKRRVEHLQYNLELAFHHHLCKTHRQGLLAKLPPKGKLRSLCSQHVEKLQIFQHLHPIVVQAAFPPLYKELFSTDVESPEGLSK
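Schneider cells (Drosophila), stable Gal4 DBD–ROR gamma + UAS-luc; 1 hr cmpd preincubation; Cu2+ induction 700 uM final; 20 hr ambient; luminescence.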
GLP1R cytotox – qHTS of GLP-1 Receptor Inverse Agonists: Cytotox Screen. HEK293 cAMP-luciferase reporter cells, luminescence, 24 h. Potency, µM (top dose mostly 38.3 µM), for inactives: at the highest dose activity change, negative = inhibition, most hits filed as inhibitors. 410,000 tested, 0.13% active. AID 624418, 2012;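 also: loss of luciferase light is scored as toxicity; % is scaled to controls: 0 for no effect and ±100 for the full control effect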
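Luminescence readout: signal drop marks cytotoxicity. Plated cells grew 12 h at 37 °C, 5% CO2, received 23 nL compound for 24 h, then got luciferase reagent, read after 12 min at RT.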
GLP-1R agonist – qHTS of GLP-1 Receptor Agonists. Glucagon-like peptide 1 receptor (Homo sapiens), P43220. HEK293 GLP-1R CRE-luciferase, luminescence, 4-6 h; cells express a hypersensitive GLP-1R form. Potency, µM (doses to about 45.6 µM), without a hit: top-dose activation, hits mostly activators. 380,000 tested, 0.007% active; also: % of control where 0% means no effect
GLP1R inv ag – qHTS of GLP-1 Receptor Inverse Agonists (Inhibition Mode); Glucagon-like peptide 1 receptor (Homo sapiens), P43220; HEK293 GLP-1R CRE-luciferase, luminescence, 24 h; GLP-1R form is constitutively active; Potency, µM (titrated, usually from 38.3 µM), without a hit: at the highest dose activity change, negative = inhibition, hits mostly inhibitors; 410,000 tested, 1.6% active; also: % is scaled to controls: 0 for no effect and ±100 for the full control effect; nearly all actives have a fitted effect of over 55% in size
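HEK293 cells stably co-expressing a cAMP-responsive luciferase reporter and constitutively active GLP-1R were seeded, incubated 12 h, then exposed to compounds for 24 h at 37 C. Luminescence was read 12 min after detection reagent; inverse agonists lower signal.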
Starred values were filed as active, the others as inactive; ? = inconclusive; / = not tested or not shown; ! = a repeat was not active; [ ] = dose if it differs, or a comment. Calls follow the shape of the dose curve; as a rule, active = well fitted curve in the direction sought with a large enough effect; inconclusive = small, poorly fitted or top-dose-only effect, or another doubt; inactive = no such curve, though single readings can be large; an effect the other way counts as inactive or inconclusive. Potency is read from the fitted curve at half-maximal effect.

SMILES	VP16 counter	RORg inh	GLP1R cytotox	GLP-1R agonist	GLP1R inv ag
COc1ccc2c(c1)O[C@@H](c1ccc3c(c1)OCO3)[C@H](OC(=O)NCCOc1ccccc1)C2=O	-3%	26%	/	/	/
Cc1ccc(-c2nc3ccccc3o2)cc1NC(=S)NC(=O)c1cccs1	?	4µM*	-17%	-11%	16%
COc1c(/C=N/NC(N)=S)c(C)nn1-c1ccccc1	?	7.1µM*	?	33%	?
COc1ccccc1CNC(=O)c1c(O)nc2c(C)cccn2c1=O	/	/	5%	/	18%
O=C(CCCc1ccccc1)c1ccc2c(c1)OCCO2	2.2µM*	1.1µM*	2%	-17%	?
CCOc1ccc(C(=O)NC(=S)Nc2ccccc2N2CCOCC2)cc1Br	4.5µM*	3.2µM*	-15%	18%	?
CN1CCN(CCCN2c3ccccc3Sc3ccc(Cl)cc32)CC1	?	2.8µM*!	?	5%	?
CC(OC(=O)/C=C/c1ccc2ccccc2n1)C(=O)N(C)c1ccccc1 (stereo not given)	/	/	-1%	-4%	5%
CC(C)C[C@H](NC(=O)c1nc[nH]c1C(=O)NCC(=O)OCc1ccccc1)C(=O)OCc1ccccc1	?	-24%	4%	-1%	0%
Cc1nc2ccccc2c2oc(C(=O)NCc3ccccn3)cc12	-4%	-20%	1%	-6%	0%
CCOc1cc(/C=N/n2c(COc3ccccc3)n[nH]c2=S)ccc1O	?	5µM*	-2%	-4%	11%
CCCn1c(-c2ccc(F)cc2)nc2c(N3CCN(CCC(=O)OCC)CC3)nc(C)nc21	4%	-2%	/	/	/
COc1ccccc1N1CCN(C(=O)CSc2nc3ccccc3nc2Cc2ccc(C)cc2)CC1	/	/	-6%	/	?
Cn1c(=O)cc(OCC(=O)NCc2ccc(F)cc2Cl)c2ccccc21	/	/	1%	0%	1%
CCOc1cc(S(=O)(=O)NCCc2c(C)[nH]c3ccc(C)cc23)ccc1Br	/	/	2%	/	?
CCN(CC)c1ccc(/C=N/N=C(N)N)c(O)c1	-9%	7%	30%	12%	?
CCC(=O)N1CCN(c2ccc(NC(=O)c3cc4ccccc4o3)cc2Cl)CC1	-3%[0.365 µM]	41%	-6%	-38%	11µM*
O=C(Nc1ccccc1Cl)c1ccc([N+](=O)[O-])o1	16µM*	10µM*	-5%	3%	114%
Cc1cc(C)c2ccc(NN)nc2c1O	10µM*	6.3µM*	?	-7%	?
Cc1ccccc1Cn1c(O)c(N=NC(=S)Nc2ccccc2F)c2ccccc21	?	2.5µM*	-8%	-7%	-3%
CCOc1cc(/C=C\[N+](=O)[O-])ccc1OCC(=O)Nc1ccccc1C	1.8µM*	1.1µM*	?	4%	?
CCCC12CN3CC(CCC)(CN(C1)C3c1c[nH]c3ccccc13)C2=O (stereo not given)	/	/	3%	/	-8%
O=C(CCCN1C(=O)/C(=C/c2ccccc2Cl)SC1=S)NNC(=O)c1ccc(Cl)cc1Cl	4.5µM*	0.22µM*	4%	-3%	22%
CC(=O)Nc1ccc(NC(=O)CCn2c(=S)oc3ccccc32)cc1	8%	-3%	-6%	-2%	20%
COc1ccc(S(=O)(=O)N2CCCC(C(=O)Nc3cccc(C(C)=O)c3)C2)cc1 (stereo not given)	4.5µM*	?	-7%	-12%	-13%
SMILES	VP16 counter	RORg inh	GLP1R cytotox	GLP-1R agonist	GLP1R inv ag
COc1ccc(CNc2ncnc3ccc(-c4ccc(N(C)C)cc4)cc23)c(OC)c1	-9%	?	/	/	/
O=C(CN1CC(c2ccccc2)CC1=O)N/N=C/c1cc(Br)ccc1O (stereo not given)	3.2µM*	4.5µM*	-24%	-7%	?
COc1cccc(Nc2c3c(nc4nncn24)CCC3)c1	/	/	0%	/	-1%
Cc1nc2ccc(S(=O)(=O)NC(C(=O)N3CCN(c4cccc(Cl)c4)CC3)C(C)C)cc2s1 (stereo not given)	/	/	-6%	0%	12%
Cc1cc(C(=O)NCCCC(=O)O)c(C)o1	-8%	-1%	3%	-2%	3%
O=C(Oc1ccc(Br)cc1C(=S)N1CCCCC1)c1cc([N+](=O)[O-])cc([N+](=O)[O-])c1	-1%	18µM*	-1%	4%	?
COc1ccccc1C(=O)NNC(=O)c1cccc(Br)c1	-9%	?	4%	6%	-10%
Cc1cc(C)c(S(=O)(=O)NCc2ccc3c(c2)CCN3C(=O)c2ccccc2)c(C)c1	/	/	0%	/	6%
Cc1cccc(NC2=C(Cl)C(=O)OC2OC(=O)c2ccco2)c1 (stereo not given)	?	11µM*	-12%	1%	-5%
COc1ccc(OCCC(=O)Nc2nccs2)cc1	?	?	20%	14%	13%
COc1ccccc1CNC(=O)C1CCN(S(=O)(=O)c2ccc3c(ccn3C)c2)CC1	/	/	-6%	/	8%
Cc1ccccc1Sc1ncnc2onc(C)c12	?	7.1µM*	-14%	-26%	?
CCCCC/C=C\C/C=C\C/C=C\C=C\C1CCCC(=O)O1 (stereo not given)	-6%	15%	/	/	/
COc1cc(-c2nc(C(=O)NC3CCN(Cc4ccccc4)CC3)cc3c2[nH]c2ccccc23)cc(OC)c1OC	?	-43%	?	8%	?
C=CCN(C)CCCCCCOc1ccc(C(=O)c2ccc(Br)cc2)c(F)c1	?	-17%	/	/	/
Cc1c(C=O)c2ccccc2n1CCOc1ccccc1F	?	?	5%	13%	?
COc1cccc(Cn2c(=O)c(-c3cccc(Cl)c3)nc3cncnc32)c1	-10%	-11%	/	/	/
S=C(Nc1ccc2nsnc2c1)N1CCCC1	11µM*	7.9µM*	1%	2%	7%
CC(C)COCC(O)CCC(=O)NNC(=S)Nc1ccccc1 (stereo not given)	1µM*	-35%[10 µM]	-11%	0%	25%
O=C(NC(=S)N(CCc1ccccc1)CCc1ccccc1)c1ccco1	0.045µM*	0.11µM*	4%[1.53 µM]	-4%	?
CCCn1c(NC(=O)C2CCN(C(=O)c3ccc(F)cc3)CC2)nc2ccccc21	8.9µM*	7.1µM*	14%	6%	-18%
CC(=O)Nc1ccc(NC(=O)c2ccc3c(c2)N(Cc2cccc(Cl)c2)C(=O)c2ccccc2S3=O)cc1 (stereo not given)	/	/	-9%	/	?
COc1ccc(NC(=O)C2CC(=O)N/C(=N/NC(=O)c3ccc(Cl)cc3)S2)cc1 (stereo not given)	-27%	1.3µM*	26%	5%	18%
COc1ccc(-c2ccc(C(C)=O)cc2)cc1C1C2C=CCCC2(C)C(=O)N1Cc1ccccc1 (stereo not given)	-10%	29%	/	/	/
Fc1ccc(Br)cc1C1C=C(c2ccc(Br)s2)Nc2ncnn21 (stereo not given)	3%[0.365 µM]	35µM*	343%	1%	?
CCOc1ccc(NC(=O)CCCn2c(=S)[nH]c3ccsc3c2=O)cc1	?	13µM*	0%	6%	11%
